This is an account of results in PubChem BioAssay (EPA / NIEHS).

Molecules are shown by their SMILES. “And” between values parts separate entries of the source, which are not always exact repeats. Equal values may be shown once. Records with an inconclusive call do not appear. More than one record can exist for a structure, and the calls need not agree. The source made the active and inactive calls. How the source made its calls, unless noted: active means hit-call score of the fitted dose curve at least 0.9, where 1 is the maximum; inactive means score below 0.9.

Experiment [1] concerns the target mouse Estrogen Receptor alpha (Era), Esr1 (gene 13982) (UniProt P19785). Briefly: NVS_NR_mERa: NovaScreen (NVS) Nuclear Receptor Binding Assay for mouse Estrogen Receptor alpha (Era) (AID 2283378; active means hit-call score of the fitted dose curve at least 0.9, where 1 is the maximum;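 further: hit means loss of bound radioligand signal relative to DMSO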). An outline of the steps:
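Measurements come from scintillation counting after filtration, taken 18 hours after chemicals were added to a cell-free mouse Era preparation with radioligand. Screening was duplicate at 25 uM, with concurrent positive and negative controls and confirmatory concentration series for actives.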

The nature of experiment [2]: ATG_Ets_CIS: Attagene CIS-FACTORIAL HepG2 Assay for human Erythroblast Transformation Specific (ETS) (AID 2282941). Conditions: HepG2 ETS cis-reporter transcription, actives raise or lower the signal. An outline of the steps: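 HepG2 cells transfected with multiple cis-regulated reporter units measuring endogenous ETS-driven transcription, 24 h after dosing. Reporter mRNA quantified by RT-PCR with capillary electrophoresis; bidirectional fit relative to DMSO.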

Experiment [3] in a line: ATG_PBREM_CIS: Attagene CIS-FACTORIAL HepG2 Assay for human Phenobarbital-responsive Enhancer Module (PBREM) (AID 2282955). Conditions: HepG2 PBREM cis-reporter, Attagene multiplexed transcription; actives raise or lower the signal. The method in brief:
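After a 24 h incubation with test chemical, transfected HepG2 cells yield total RNA; reporter-specific RT-PCR products are fluorescently labelled, HpaI-digested and resolved by capillary electrophoresis against ROX size standards.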

Read-out in experiment [4]: Vascular cell adhesion molecule 1 (VCAM1), VCAM1 (gene 7412)
Briefly: BSK_hDFCGF_VCAM1: BioMAP Diversity Plus: hDFCGF Assay for Vascular cell adhesion molecule 1 (VCAM1) Biomarker Activity (AID 2283065).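 On AC50: VCAM-1 protein level quantified by ELISA after 24 h chemical exposure.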 Conditions: primary human foreskin fibroblasts; actives raise or lower the signal. An outline of the steps:
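Measured after 24 h chemical treatment of primary human skin fibroblasts, VCAM-1 was detected by ELISA and concentration-response analysed in both directions versus DMSO vehicle.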

Read-out in experiment [5]: Intercellular Adhesion Molecule 1 (ICAM1), ICAM1 (gene 3383)
Briefly: BSK_KF3CT_ICAM1: BioMAP Diversity Plus: KF3CT Assay for Intercellular Adhesion Molecule 1 (ICAM1) Biomarker Activity (AID 2283067). Conditions: primary human keratinocytes with fibroblasts; actives raise or lower the signal. The method in brief: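 Bidirectional curve fitting against a DMSO baseline was applied to ICAM-1 ELISA signal from primary human skin co-cultures harvested 24 h after treatment, with SRB staining of parallel wells for overt cytotoxicity.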

Read-out in a further experiment: CD40, CD40 (gene 958)
Nature of the experiment: BSK_LPS_CD40: BioMAP Diversity Plus: LPS Assay for CD40 Biomarker Activity (AID 2283076). Conditions: primary human HUVEC with PBMC; actives raise or lower the signal. An outline of the steps: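 Using a multiplexed primary human co-culture (umbilical vein endothelium plus PBMC), CD40 was read by ELISA 24 h after dosing, with cytotoxicity tracked by sulforhodamine B staining of parallel cultures and activity fitted bidirectionally versus DMSO.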

Read-out in experiment [6]: E-selectin (Homo sapiens) (UniProt P16581)
Nature of the experiment: BSK_LPS_Eselectin: BioMAP Diversity Plus: LPS Assay for Eselectin Biomarker Activity (AID 2283077). Conditions: primary human HUVEC with PBMC; actives raise or lower the signal. An outline of the steps: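 Dose chemical onto LPS-driven HUVEC/PBMC co-culture; after 24 h, run ELISA for E-selectin; fit up- and down-going responses relative to DMSO control.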

Read-out in experiment [7]: Monocyte Chemoattractant Protein-1 (MCP1), CCL2 (gene 6347)
Briefly: BSK_LPS_MCP1: BioMAP Diversity Plus: LPS Assay for Monocyte Chemoattractant Protein-1 (MCP1) Biomarker Activity (AID 2283081). Conditions: primary human HUVEC with PBMC; actives raise or lower the signal. An outline of the steps: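 Values derive from bidirectional fitting against DMSO of ELISA-measured MCP-1 in a human primary endothelial and mononuclear cell co-culture, 24 h after chemical addition under LPS activation.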

A short description of experiment [8]: BSK_LPS_PGE2: BioMAP Diversity Plus: LPS Assay for Prostaglandin E2 (PGE2) Biomarker Activity (AID 2283082). Conditions: primary human HUVEC with PBMC; actives raise or lower the signal. An outline of the steps: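 Endpoint derived from bidirectional curve fitting versus DMSO of ELISA-measured PGE2 in LPS-stimulated human primary vascular co-culture (HUVEC with PBMC) harvested at 24 h.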

Read-out in experiment [9]: Macrophage colony-stimulating factor (MCSF), CSF1 (gene 1435)
Nature of the experiment: BSK_LPS_MCSF: BioMAP Diversity Plus: LPS Assay for Macrophage colony-stimulating factor (MCSF) Biomarker Activity (AID 2283083). Conditions: primary human HUVEC with PBMC; actives raise or lower the signal. An outline of the steps: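 Bidirectional fit versus DMSO of ELISA-measured M-CSF in co-cultured human umbilical vein endothelial cells and PBMC, sampled 24 h after dosing.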

Read-out in experiment [10]: CD69, CD69 (gene 969)
Briefly: BSK_SAg_CD69: BioMAP Diversity Plus: SAg Assay for CD69 Biomarker Activity (AID 2283089).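 On AC50: cell surface CD69 protein quantified by ELISA with fluorescence detection.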 Conditions: primary human HUVEC with PBMC; actives raise or lower the signal. The method in brief: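 HUVEC co-cultured with PBMC were dosed with chemical, and CD69 was measured by ELISA with fluorescence read-out 24 h later. Bidirectional curve fitting used DMSO as negative control and activity baseline.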

The nature of experiment [11]: BSK_SAg_PBMCCytotoxicity: PBMC Cytotoxicity Assessment in the BioMAP Diversity Plus: SAg Assay (AID 2283093).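 Further: PBMC viability measured as Alamar Blue reduction fluorescence at 546/580 nm; fitted both ways against DMSO so a hit may be loss or gain of signal.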 Conditions: primary human HUVEC with PBMC. An outline of the steps: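 HUVEC/PBMC co-culture; PBMC exposed to chemical 1 h before SEB and TSST-1 activation (20 ng/mL each), incubated 90 h, then Alamar Blue 6 h, fluorescence 546/580 nm. Bidirectional fit versus DMSO baseline.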

Read-out in experiment [12]: Interferon-inducible T-cell alpha chemoattractant (ITAC), CXCL11 (gene 6373)
Nature of the experiment: BSK_hDFCGF_ITAC: BioMAP Diversity Plus: hDFCGF Assay for Interferon-inducible T-cell alpha chemoattractant (ITAC) Biomarker Activity (AID 2284251). Conditions: primary human foreskin fibroblasts. The method in brief: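 Primary human foreskin fibroblasts (hDFCGF system) treated for 24 h; I-TAC quantified by ELISA. Gain-direction fitting versus DMSO; parallel SRB staining of total protein flagged overt cytotoxicity.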

Read-out in experiment [13]: Intercellular Adhesion Molecule 1 (ICAM1), ICAM1 (gene 3383)
Briefly: BSK_BE3C_ICAM1: BioMAP Diversity Plus: BE3C Assay for Intercellular Adhesion Molecule 1 (ICAM1) Biomarker Activity (AID 2284278).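 Further: cell-surface ICAM-1 protein level quantified by ELISA.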 Conditions: primary human bronchial epithelial cells. An outline of the steps: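 Measured by ELISA: ICAM-1 expressed by primary human bronchial epithelial cells 24 h after compound treatment, with upward-direction fitting versus DMSO vehicle.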

Read-out in experiment [14]: Epidermal growth factor receptor (EGFR), EGFR (gene 1956)
Nature of the experiment: BSK_BE3C_EGFR: BioMAP Diversity Plus: BE3C Assay for Epidermal growth factor receptor (EGFR) Biomarker Activity (AID 2284281). Conditions: primary human bronchial epithelial cells. The method in brief: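 Human primary bronchial epithelial cells (BE3C system) dosed with chemicals; EGFR measured by ELISA at 24 h, fitted in the positive direction relative to DMSO. Cytotoxicity tracked in parallel cultures by SRB total-protein staining.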

Read-out in another experiment: KRT18 (gene 3875)
Nature of the experiment: BSK_BE3C_Keratin818: BioMAP Diversity Plus: BE3C Assay for Keratin 818 Biomarker Activity (AID 2284282). Conditions: primary human bronchial epithelial cells. An outline of the steps:
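BE3C: human bronchial epithelial primary cells, 24 h exposure, Keratin 8/18 ELISA; DMSO = negative control/baseline; cytotoxicity by parallel SRB stain (0.1% SRB after 10% TCA fixation, 560 nm).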

Read-out in experiment [15]: Matrix Metallopeptidase 9 (MMP9), MMP9 (gene 4318)
Nature of the experiment: BSK_BE3C_MMP9: BioMAP Diversity Plus: BE3C Assay for Matrix Metallopeptidase 9 (MMP9) Biomarker Activity (AID 2284283). Conditions: primary human bronchial epithelial cells. An outline of the steps:
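Endpoint is the ELISA MMP-9 signal in human primary bronchial epithelial cultures taken 24 h after chemical dosing. DMSO serves as negative control and baseline, with gain-of-signal fitting.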

Read-out in experiment [16]: TIMP metallopeptidase inhibitor 2 (TIMP2), TIMP2 (gene 7077)
Briefly: BSK_hDFCGF_TIMP2: BioMAP Diversity Plus: hDFCGF Assay for TIMP metallopeptidase inhibitor 2 (TIMP2) Biomarker Activity (AID 2284289). Conditions: primary human foreskin fibroblasts. The method in brief:
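Primary human foreskin fibroblasts in the hDFCGF system, dosed for 24 h; TIMP-2 level measured by ELISA, fitted in the positive direction against DMSO; cytotoxicity checked in parallel by sulforhodamine B total protein staining.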

Read-out in experiment [17]: CD69, CD69 (gene 969)
Nature of the experiment: BSK_LPS_CD69: BioMAP Diversity Plus: LPS Assay for CD69 Biomarker Activity (AID 2284303). Conditions: primary human HUVEC with PBMC. The method in brief: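 Human umbilical vein endothelial cells co-cultured with PBMC under LPS stimulation, chemical exposure 24 h; cell-surface CD69 measured by ELISA and fitted in the positive direction versus DMSO.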

Experiment [18] can be described thus: ATG_M_61_CIS: Attagene CIS-FACTORIAL HepG2 Assay for M61 Transcription Factor (Internal Marker) (AID 2282937). Conditions: HepG2 Attagene CIS-FACTORIAL M61 internal marker reporter; actives raise or lower the signal. The method in brief:
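Fluorescence from labelled cDNA fragments, separated by capillary electrophoresis, quantifies reporter induction. HepG2 cells bearing transiently transfected cis-promoter MRTUs were incubated with test chemical for 24 h; DMSO defined baseline for gain/loss fitting.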

Chain of E-selectin (Homo sapiens) (P16581 whole entry, looked up): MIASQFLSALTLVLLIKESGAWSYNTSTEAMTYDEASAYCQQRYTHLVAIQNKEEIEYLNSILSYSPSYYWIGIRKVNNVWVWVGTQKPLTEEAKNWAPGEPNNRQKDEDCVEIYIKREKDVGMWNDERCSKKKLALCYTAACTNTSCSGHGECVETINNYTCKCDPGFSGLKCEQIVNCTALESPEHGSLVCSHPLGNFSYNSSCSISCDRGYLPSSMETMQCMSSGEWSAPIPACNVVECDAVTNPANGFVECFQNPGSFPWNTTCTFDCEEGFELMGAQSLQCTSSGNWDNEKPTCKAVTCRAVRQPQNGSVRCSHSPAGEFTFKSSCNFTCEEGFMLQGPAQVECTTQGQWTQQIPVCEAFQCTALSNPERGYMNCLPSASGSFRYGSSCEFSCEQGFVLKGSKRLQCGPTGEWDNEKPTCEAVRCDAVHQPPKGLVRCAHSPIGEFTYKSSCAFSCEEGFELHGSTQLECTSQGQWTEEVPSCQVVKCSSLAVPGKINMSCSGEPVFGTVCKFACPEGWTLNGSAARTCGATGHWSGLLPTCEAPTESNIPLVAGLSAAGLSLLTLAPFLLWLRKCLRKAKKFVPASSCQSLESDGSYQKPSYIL
Chain of mouse Estrogen Receptor alpha (Era), Esr1 (gene 13982) (P19785 whole entry, looked up): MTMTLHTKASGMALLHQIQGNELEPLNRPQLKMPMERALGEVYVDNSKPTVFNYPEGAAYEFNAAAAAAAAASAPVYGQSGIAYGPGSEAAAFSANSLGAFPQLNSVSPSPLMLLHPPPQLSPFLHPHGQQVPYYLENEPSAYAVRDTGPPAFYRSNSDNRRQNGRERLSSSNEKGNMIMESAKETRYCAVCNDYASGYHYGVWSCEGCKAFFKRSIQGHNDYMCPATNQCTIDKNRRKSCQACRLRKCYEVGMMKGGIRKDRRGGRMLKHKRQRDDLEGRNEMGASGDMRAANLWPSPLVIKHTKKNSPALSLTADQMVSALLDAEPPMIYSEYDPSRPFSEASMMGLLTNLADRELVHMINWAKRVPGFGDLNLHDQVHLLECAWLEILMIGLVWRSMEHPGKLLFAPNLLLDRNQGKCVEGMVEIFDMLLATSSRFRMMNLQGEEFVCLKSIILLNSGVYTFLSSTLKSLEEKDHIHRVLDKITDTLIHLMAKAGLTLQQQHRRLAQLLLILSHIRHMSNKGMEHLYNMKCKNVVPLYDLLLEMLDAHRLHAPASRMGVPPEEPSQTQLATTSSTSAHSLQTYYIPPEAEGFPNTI

In the case of `Cc1cccc(NC(=S)N(C)C)c1`, the result in experiment [1] was inactive.

As for `COc1ccc(COC=O)cc1`, the molecule was classed as inactive in experiment [1].

Broadly, the AC50 is the midpoint of the concentration-response curve, whichever way the signal moves. For `Oc1ccc(Oc2ccccc2)cc1`, the result in experiment [2] and in [3] was inactive. In addition, the AC50 in experiment [1] is 8.86 µM (active).

As to `CCC[Si](OC(C)=O)(OC(C)=O)OC(C)=O`, the outcome in experiment [4] is “inactive”; in [5] it was “inactive”; in the experiment with CD40, CD40 (gene 958) it was “inactive”; in experiment [6] it was “inactive”; in experiment [7] it was “inactive”; in experiment [8], “inactive”. Besides, the outcome in experiment [9] was “inactive”; with CD69, CD69 (gene 969) [10], “inactive”; in experiment [11] it was “inactive”; in [12], “inactive”; in [13], “inactive”; in experiment [14] it was “inactive”. Also, the outcome in the experiment with KRT18 (gene 3875) is “inactive”; in experiment [15], “inactive”; in experiment [16], “inactive”; with CD69, CD69 (gene 969) [17], “inactive”. In the experiment with CD69, CD69 (gene 969) [17], the AC50 was 0.327 µM (active).

Take `CCO[Si](OCC)(OCC)c1ccccc1`: the result in experiment [18] and in experiment [2] was inactive.

In the case of `N#CCN(CC#N)CCN(CC#N)CC#N`, the molecule was called inactive in experiment [2] and in experiment [3].

For the molecule `COc1cc(CNC(=O)CCCC/C=C/C(C)C)ccc1O`, the AC50 in experiment [4] is 0.384 µM (active); in experiment [8], 4.62 µM (active) and 2.9 µM (active); in the experiment with CD69, CD69 (gene 969) [10], 27.1 µM (active); in experiment [12] it was 8.32 µM (active) and 8.05 µM (active); in experiment [16], 27.7 µM (active). In addition, the outcome in experiment [4] was “inactive”; in experiment [5], “inactive”; with CD40, CD40 (gene 958), “inactive”; in [6], “inactive”; in experiment [7], “inactive”; in experiment [9] it was “inactive”. Moreover, the outcome in the experiment with CD69, CD69 (gene 969) [10] was “inactive”; in experiment [11], “inactive”; in experiment [13], “inactive”; in experiment [14] it was “inactive”; with KRT18 (gene 3875) it was “inactive”; in experiment [15], “inactive”. For the same molecule, the outcome in experiment [16] was “inactive”; with CD69, CD69 (gene 969) [17], “inactive”.
